Our source for the Potency and outcome values is PubChem BioAssay (Tox21).

Values without a mark were called inactive. Records with an inconclusive call do not appear. Active and inactive are the calls of the source. Unless noted, calls come from the whole dose curve; as a rule, active = well fitted curve in the direction sought with a large enough effect in the repeat runs; inconclusive = weak or mixed curves; inactive = no such curve, though single readings can be large; an effect the other way counts as inactive or inconclusive.

Experiment [1] is described as follows: qHTS RealTime-Glo MT Cell Viability Assay in HEK293 cells - 8 hour (AID 1224887). Note: nearly all actives have a fitted effect of over 50% in size. Note: potency is the fitted concentration of half-maximal effect. In short, it runs like this: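 600 cells/well were plated with the nonlytic NanoLuc/prosubstrate reagent, pre-incubated 5 h, then given 23 nL of compound in DMSO. Incubation at 37 C for 40 h, with luminescence from viable-cell-reduced substrate read repeatedly from 0 h.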
On the technique in general: qHTS replaces the single test concentration by a dilution series.

Experiment [2] in a line: qHTS RealTime-Glo MT Cell Viability Assay in HepG2 cells - 0 hour (AID 1224889). Note: nearly all actives have a fitted effect of over 50% in size. In short, it runs like this: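 Luminescence read-out: viable HepG2 cells reduce a prosubstrate to a NanoLuc substrate, giving a signal proportional to live cell number. Reads taken at 0, 8, 16, 24, 32 and 40 h of compound exposure at 37 C.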
A short description of experiment [3]: qHTS assay to identify small molecule antagonists of the estrogen receptor alpha (ER-alpha) signaling pathway using the BG1 cell line in the presence of 0.1 nM 17-beta-estradiol - cell viability counter screen (AID 1259241). Note: nearly all actives have a fitted effect of over 40% in size. In short, it runs like this: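 CellTiter-Fluor read (30 min, 37C) on ER-alpha/ERE-luc VM7Luc4E2 cells; 22 hr compound treatment; agonist 0.1 nM E2 final; same-well multiplex.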

Experiment [4] addresses Androgen receptor (Homo sapiens) (UniProt P10275). Put plainly: qHTS assay to identify small molecule antagonists of the androgen receptor (AR) signaling pathway using the MDA cell line in the presence of 0.5 nM R1881 (AID 1259243). Note: nearly all actives have a fitted effect of over 50% in size. Note: potency is the fitted concentration of half-maximal effect. Put shortly: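 MDA-kb2 cells (MMTV-luciferase, responsive to AR and GR) at 3,000/well, rested 5 h at 37C, 0% CO2, then given compounds plus 0.5 nM R1881 (final) for 16 hr. Luciferase read with ONE-Glo after 30 min at room temperature.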

Experiment [5] in a line: qHTS assay to identify small molecule HDAC inhibitors (AID 1259364). Note: top concentration of the series differs between compounds; nearly all actives have a fitted effect of over 45% in size. Put shortly:
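Wild-type HCT-116 cells, plated overnight at 37 C, exposed to compounds 2 hr at 37 C; luminogenic HDAC-Glo substrate then added 30 min at room temperature. Luminescence reports relative endogenous class I/II HDAC activity.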

A short description of experiment [6]: qHTS assay to identify small molecule HDAC inhibitors - cell viability counter screen (AID 1259365). Note: series mostly up to about 92 µM; nearly all actives have a fitted effect of over 50% in size. In short, it runs like this:
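To flag cytotoxic hits, 1,500 wild-type HCT-116 cells per well, plated the day before, receive test compounds for 2hr at 37 C before CellTiter-Glo reagent and a luminescence read.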

Experiment [7] can be described thus: qHTS assay to identify small molecule agonists of the sonic hedgehog signaling (Shh) pathway - cell viability counter screen (AID 1259366). Note: nearly all actives have a fitted effect of over 50% in size. Note: potency is the fitted concentration of half-maximal effect. In short, it runs like this: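 Fluorescence from CellTiter-Fluor reports live cells in this counter screen. NIH/3T3-derived Gli1-Luc reporter cells receive test compounds for 24hr at 37C; reagent goes in at 23hr.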
Experiment [8] can be described thus: qHTS assay to identify small molecule antagonists of the sonic hedgehog signaling (Shh) pathway - cell viability counter screen (AID 1259367). Note: nearly all actives have a fitted effect of over 55% in size. Note: potency is the fitted concentration of half-maximal effect. Put shortly:
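Cells: 3T3 Gli1-Luc, 2,000/well, 4 hr pre-incubation. Compounds in DMSO, then conditioned medium. Incubation 24 hr, 37C, 5% CO2. CellTiter-Fluor at 23 hr, 1 hr, fluorescence.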

The nature of experiment [9]: qHTS assay to identify small molecule agonists of the sonic hedgehog signaling (Shh) pathway (AID 1259368; calls by dose curve;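 note: NIH/3T3-derived 3T3Gli1-Luc cells carrying a stable Gli1-driven firefly luciferase reporter; series mostly up to about 92 µM; nearly all actives have a fitted effect of over 15% in size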). Put shortly: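 NIH/3T3-derived 3T3Gli1-Luc cells with stably integrated Gli1-driven firefly luciferase, 2,000 cells/well, compounds added after 4 hr. Incubated 24 hr at 37C, 5% CO2; luminescence read after 30 min with luciferase reagent at room temperature.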
The nature of experiment [10]: qHTS assay to identify small molecule antagonists of the sonic hedgehog signaling (Shh) pathway (AID 1259369; calls by dose curve; note: nearly all actives have a fitted effect of over 45% in size; note: potency is the fitted concentration of half-maximal effect). In short, it runs like this:
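NIH/3T3-derived Gli1-Luc reporter cells plated 4 h, dosed with compound, then stimulated with conditioned medium for 24 h at 37 C. Firefly luciferase luminescence read after 30 min with detection reagent at room temperature.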

The nature of experiment [11]: qHTS assay to identify small molecule agonists of the androgen receptor (AR) signaling pathway in the presence of an antagonist - cell viability counter screen (AID 1259379). Note: nearly all actives have a fitted effect of over 25% in size. Note: potency is the fitted concentration of half-maximal effect. In short, it runs like this:
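MDA-kb2 cells (MMTV-luciferase, AR/GR), 3,000/well, 5 h attachment, then 3.0 µM nilutamide (final) and compounds at 15 concentrations. Viability by CellTiter-Fluor fluorescence after 16 h at 37 °C, 0% CO2, in the reporter wells.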

The target of experiment [12] is Androgen receptor (Homo sapiens) (UniProt P10275). The experiment in a line: qHTS assay to identify small molecule agonists of the androgen receptor (AR) signaling pathway in the presence of an antagonist (AID 1259381; calls by dose curve; note: nearly all actives have a fitted effect of over 15% in size). In short, it runs like this:
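MDA-kb2 cells carrying MMTV-luciferase (AR/GR responsive), 3,000 cells/well, co-treated with 3.0 uM nilutamide final. Compounds at 15 concentrations, 16 hr at 37C without CO2. Luciferase luminescence read after 30 min with ONE-Glo.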

Experiment [13] can be described thus: A CellTox Green Cytotoxicity Assay to monitor cytotoxicity in HepG2 cells - 8 hour (AID 1224890). Note: nearly all actives have a fitted effect of over 45% in size. Note: potency is the fitted concentration of half-maximal effect. Put shortly:
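HepG2 cells, 600/well, preincubated 5 h with CellTox Green dye, then exposed to Tox21 compounds in DMSO at 37 C for up to 40 h. Dead-cell DNA fluorescence read at the indicated time point.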

A short description of experiment [14]: qHTS assay to identify small molecule antagonists of the androgen receptor (AR) signaling pathway using the MDA cell line in the presence of 0.5 nM R1881 - cell viability counter screen (AID 1259242). Note: nearly all actives have a fitted effect of over 45% in size. Note: potency is the fitted concentration of half-maximal effect. Put shortly: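 MDA-kb2 cells (MMTV-luciferase, AR/GR responsive) were treated with compounds plus 0.5 nM R1881 (final) for 16 hr at 37C, 0% CO2. Viability was then read in the same wells as live-cell protease fluorescence (CellTiter-Fluor, 30 min).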

In experiment [15] the target is Estrogen receptor (Homo sapiens) (UniProt P03372). The experiment in a line: qHTS assay to identify small molecule antagonists of the estrogen receptor alpha (ER-alpha) signaling pathway using the BG1 cell line in the presence of 0.1 nM 17-beta-estradiol (AID 1259244). Note: nearly all actives have a fitted effect of over 50% in size. Note: potency is the fitted concentration of half-maximal effect. In short, it runs like this:
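VM7Luc4E2 cells (endogenous full-length ER-alpha, 4×ERE-luciferase), kept 5 days in phenol red-free, charcoal-stripped FBS medium; 4,000 cells/well. Compounds added with 0.1 nM (final) 17beta-estradiol, 22 hr at 37C; luminescence read with ONE-Glo after 30 min.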

Experiment [16] deals with Estrogen receptor beta (Homo sapiens) (UniProt Q92731). Put plainly: qHTS assay to identify small molecule agonists of the estrogen receptor beta (ER-beta) signaling pathway (AID 1259377; active = well fitted activation curve with a large enough effect in the signal ratio in the repeat runs, not every such curve was filed as active; the % refers to the signal ratio). Put shortly:
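Screening used GripTite ER-beta-UAS-bla cells held in 2% charcoal-stripped FBS medium. After overnight (16 hr) compound incubation at 37C, beta-lactamase activity was detected with a FRET substrate by fluorescence.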

Experiment [17] in a line: qHTS assay to identify small molecule agonists of the estrogen receptor beta (ER-beta) signaling pathway - cell viability counter screen (AID 1259380). Note: nearly all actives have a fitted effect of over 30% in size. Note: potency is the fitted concentration of half-maximal effect. Put shortly: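 ER-beta-UAS-bla HEK293T cells in medium with 2% charcoal-stripped FBS, pre-incubated 6 hr, then treated 16 hr at 37C. Cytotoxicity read in the same wells by CellTiter-Glo luminescence after 30 min at room temperature.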

The target in experiment [18] is Estrogen receptor beta (Homo sapiens) (UniProt Q92731). Put plainly: qHTS assay to identify small molecule antagonists of the estrogen receptor beta (ER-beta) signaling pathway (AID 1259378; active = well fitted inhibition curve with a large enough effect in the signal ratio in the repeat runs, not every such curve was filed as active; the % refers to the signal ratio; note: potency is the fitted concentration of half-maximal effect). Put shortly:
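Antagonist mode: compounds added to beta-lactamase reporter HEK293T ER-beta-UAS cells stimulated with E2 (1nM final), 16 hr at 37C. LiveBLAzer B/G FRET substrate, 2 hours room temperature, fluorescence read-out.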

A short description of experiment [19]: A CellTox Green Cytotoxicity Assay to monitor cytotoxicity in HEK293 cells - 16 hour (AID 1224888). Note: nearly all actives have a fitted effect of over 35% in size. Put shortly: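 HEK293 cells, 600/well, were preincubated 5 hours and then exposed to compounds at 37 C for up to 40 hours. A cell-impermeant cyanine dye staining dead-cell DNA was read by fluorescence at 0, 8, 16, 24, 32 and 40 h time points.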

Estrogen receptor beta (Homo sapiens), sequence (Q92731 whole entry, looked up): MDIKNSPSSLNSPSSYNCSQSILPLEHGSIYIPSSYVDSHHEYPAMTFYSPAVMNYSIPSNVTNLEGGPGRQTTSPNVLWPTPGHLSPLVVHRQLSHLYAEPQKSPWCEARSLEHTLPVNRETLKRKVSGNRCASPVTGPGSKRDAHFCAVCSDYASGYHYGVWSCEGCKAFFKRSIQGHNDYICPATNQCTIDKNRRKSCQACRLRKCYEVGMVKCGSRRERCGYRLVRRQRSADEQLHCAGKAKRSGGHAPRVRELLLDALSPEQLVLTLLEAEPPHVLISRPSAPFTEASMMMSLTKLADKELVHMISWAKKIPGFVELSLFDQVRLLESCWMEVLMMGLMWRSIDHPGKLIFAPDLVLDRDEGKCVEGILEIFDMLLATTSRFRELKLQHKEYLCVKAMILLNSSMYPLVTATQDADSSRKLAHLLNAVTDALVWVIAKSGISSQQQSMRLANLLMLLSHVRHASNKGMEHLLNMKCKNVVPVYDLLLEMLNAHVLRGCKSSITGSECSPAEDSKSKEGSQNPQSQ
Estrogen receptor (Homo sapiens), sequence (P03372 whole entry, looked up): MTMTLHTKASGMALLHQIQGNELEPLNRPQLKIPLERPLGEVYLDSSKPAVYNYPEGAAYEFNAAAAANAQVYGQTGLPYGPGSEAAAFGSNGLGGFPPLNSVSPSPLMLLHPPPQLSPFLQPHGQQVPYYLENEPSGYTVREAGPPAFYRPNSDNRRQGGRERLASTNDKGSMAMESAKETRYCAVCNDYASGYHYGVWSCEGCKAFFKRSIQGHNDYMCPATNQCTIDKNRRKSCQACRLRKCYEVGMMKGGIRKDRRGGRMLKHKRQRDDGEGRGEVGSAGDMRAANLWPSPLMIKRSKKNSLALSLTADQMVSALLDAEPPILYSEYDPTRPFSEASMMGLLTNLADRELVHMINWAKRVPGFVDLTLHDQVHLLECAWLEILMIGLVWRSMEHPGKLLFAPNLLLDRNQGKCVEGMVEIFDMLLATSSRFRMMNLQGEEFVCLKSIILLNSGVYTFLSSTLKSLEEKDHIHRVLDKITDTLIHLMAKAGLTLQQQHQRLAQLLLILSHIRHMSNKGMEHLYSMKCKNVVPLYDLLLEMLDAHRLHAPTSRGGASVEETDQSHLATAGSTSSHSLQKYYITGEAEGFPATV
Androgen receptor (Homo sapiens), sequence (P10275 whole entry, looked up): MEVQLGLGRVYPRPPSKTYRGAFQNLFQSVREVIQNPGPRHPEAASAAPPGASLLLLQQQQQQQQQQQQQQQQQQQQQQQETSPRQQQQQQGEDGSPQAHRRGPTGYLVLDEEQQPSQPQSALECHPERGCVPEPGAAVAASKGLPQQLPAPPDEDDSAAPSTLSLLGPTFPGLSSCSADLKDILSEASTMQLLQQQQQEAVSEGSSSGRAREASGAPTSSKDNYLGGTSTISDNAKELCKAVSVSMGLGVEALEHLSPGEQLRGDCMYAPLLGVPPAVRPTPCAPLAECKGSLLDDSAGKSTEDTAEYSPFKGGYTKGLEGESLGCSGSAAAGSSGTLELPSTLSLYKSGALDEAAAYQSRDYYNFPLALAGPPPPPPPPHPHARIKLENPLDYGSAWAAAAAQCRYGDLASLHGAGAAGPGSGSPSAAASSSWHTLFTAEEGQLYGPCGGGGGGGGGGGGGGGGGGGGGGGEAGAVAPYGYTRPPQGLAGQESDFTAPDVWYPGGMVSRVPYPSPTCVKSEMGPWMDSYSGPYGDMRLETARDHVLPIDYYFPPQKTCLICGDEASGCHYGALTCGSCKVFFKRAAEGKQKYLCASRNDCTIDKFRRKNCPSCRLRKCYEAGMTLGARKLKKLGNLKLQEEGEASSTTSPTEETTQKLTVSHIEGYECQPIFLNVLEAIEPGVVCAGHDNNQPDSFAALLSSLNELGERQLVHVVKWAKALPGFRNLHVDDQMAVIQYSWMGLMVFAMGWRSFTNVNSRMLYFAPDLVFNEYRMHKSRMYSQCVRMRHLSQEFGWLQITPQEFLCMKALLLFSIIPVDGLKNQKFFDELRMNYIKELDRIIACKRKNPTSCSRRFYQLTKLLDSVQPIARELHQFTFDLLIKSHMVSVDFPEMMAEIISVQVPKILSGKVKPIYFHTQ

For `CCCCCCCCCCCCCCCCCCNC(=O)OC1CCN(C(=O)OC[C@H](COC(=O)N(Cc2cccc[n+]2CC)C(=O)c2ccccc2OC)OC)CC1`, the Potency in experiment [1] was 21.3 µM (active); in [4], 23.7 µM (active); in experiment [10] it was 26.6 µM (active); in experiment [11], 26.6 µM (active). In addition, the Potency result in [2], in experiment [3], in experiment [5], in experiment [6], in experiment [7] and in experiment [8] was “inactive” each time. For the same molecule, the Potency entry in experiment [9] and in experiment [12] was “inactive” each time.
With `Oc1ccc(Cl)cc1C1CCCC1`, the results for the Potency in [1] and in experiment [13] were 27.5 µM (active) and 49 µM (active), respectively. The Potency entry in experiment [2], in experiment [3], in experiment [14], in experiment [15], in [5] and in experiment [6] was “inactive” each time. Also, the Potency result in experiment [7], in experiment [8] and in [9] was “inactive” each time. In experiment [16], the outcome was inactive.
With `CC(O)(c1ccc(Cl)cc1)c1ccc(Cl)cc1`, the Potency is 34.7 µM (active) in experiment [1], 54.9 µM (active) in experiment [13] and 43.3 µM (active) in [10]. Further, the Potency entry in experiment [2], in experiment [14], in experiment [5], in experiment [7], in [9] and in experiment [11] was “inactive” in each case. In addition, in [17], the Potency result was “inactive”. Moreover, the result in experiment [16] was inactive.
Regarding `O=C1C=CC(=O)N1c1cccc(N2C(=O)C=CC2=O)c1`, the Potency in experiment [1] was 19.5 µM (active); in experiment [13] it was 17.4 µM (active); in [14], 61.1 µM (active); in [4] it was 61.1 µM (active); in experiment [15], 61.1 µM (active); in experiment [7], 8.63 µM (active). For the same molecule, the Potency in [8] is 7.7 µM (active); in [10] it was 1.72 µM (active); in experiment [18], 61.1 µM (active). The Potency result in experiment [2], in experiment [5], in experiment [9] and in [12] was “inactive” each time. For the same molecule, in experiment [16], the molecule was called inactive.
Take `Nc1ccc2c(S(=O)(=O)O)cccc2c1S(=O)(=O)O`: the Potency entry in experiment [1], in experiment [19], in experiment [13], in [14], in [4] and in experiment [5] was “inactive” each time. The Potency entry in experiment [6], in experiment [7], in experiment [8], in [9], in experiment [10] and in experiment [11] was “inactive” in each case. The Potency result in [17] and in experiment [12] was “inactive” in each case.
Take `Cc1cc(C)c(O)c(C(C)(C)C)c1`: the Potency result in [1], in [2], in experiment [13], in [3], in [14] and in experiment [4] was “inactive” throughout. For the same molecule, the Potency entry in experiment [15], in experiment [5], in experiment [7], in experiment [8], in [9] and in experiment [10] was “inactive” each time. Also, the Potency result in experiment [18], in experiment [11], in [17] and in [12] was “inactive” in each case. Besides, in [16], the call was inactive.
As to `CCCCC/C=C\C=C\C(=O)OCC`, the Potency result in experiment [19], in [2], in [13], in experiment [3], in experiment [14] and in experiment [15] was “inactive” throughout. Besides, the Potency result in [5], in experiment [6], in [9] and in [18] was “inactive” each time. For the same molecule, in experiment [17], the Potency is 50.6 µM (active).
